In the supplement of paper PMC12819154, “High-throughput peptide-centric local stability assay extends protein–ligand identification to membrane proteins, tissues and bacteria” (Nature Structural & Molecular Biology, 2025):

Compound: Nc1ncnc2c1ncn2[C@@H]1O[C@H](COP(=O)(O)OP(=O)(O)OP(=O)(O)O)[C@@H](O)[C@H]1O [adenosine 5'-triphosphate]
Assay: log2 fold change of tryptic peptide abundance, ligand vs vehicle (limited proteolysis) (log2 ratio); higher = more trypsin-susceptible (destabilized)
Conditions: ligand concentration: 5 mM; sample: E. coli desalted lysate; replicate design: treated before aliquoting
Description: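 HT-PELSA: desalted E. coli K-12 BW25113 lysate (with 12 mM MgCl2) incubated with 5 mM ATP (pH 7) or water for 30 min at 25 C, then a 4 min trypsin pulse at 22 C. Peptides were quantified by DIA-MS (4 replicates). Value is the peptide log2 fold change (treated/control); negative = stabilized. Scale: negative = ligand-stabilized region.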
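Also: lysate desalted by size exclusion to strip endogenous ATP, peptide intensities built from DIA-NN precursor signals, and peptides missing any value discarded before comparison.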

UniProt P30015, sequence (P30015 whole entry): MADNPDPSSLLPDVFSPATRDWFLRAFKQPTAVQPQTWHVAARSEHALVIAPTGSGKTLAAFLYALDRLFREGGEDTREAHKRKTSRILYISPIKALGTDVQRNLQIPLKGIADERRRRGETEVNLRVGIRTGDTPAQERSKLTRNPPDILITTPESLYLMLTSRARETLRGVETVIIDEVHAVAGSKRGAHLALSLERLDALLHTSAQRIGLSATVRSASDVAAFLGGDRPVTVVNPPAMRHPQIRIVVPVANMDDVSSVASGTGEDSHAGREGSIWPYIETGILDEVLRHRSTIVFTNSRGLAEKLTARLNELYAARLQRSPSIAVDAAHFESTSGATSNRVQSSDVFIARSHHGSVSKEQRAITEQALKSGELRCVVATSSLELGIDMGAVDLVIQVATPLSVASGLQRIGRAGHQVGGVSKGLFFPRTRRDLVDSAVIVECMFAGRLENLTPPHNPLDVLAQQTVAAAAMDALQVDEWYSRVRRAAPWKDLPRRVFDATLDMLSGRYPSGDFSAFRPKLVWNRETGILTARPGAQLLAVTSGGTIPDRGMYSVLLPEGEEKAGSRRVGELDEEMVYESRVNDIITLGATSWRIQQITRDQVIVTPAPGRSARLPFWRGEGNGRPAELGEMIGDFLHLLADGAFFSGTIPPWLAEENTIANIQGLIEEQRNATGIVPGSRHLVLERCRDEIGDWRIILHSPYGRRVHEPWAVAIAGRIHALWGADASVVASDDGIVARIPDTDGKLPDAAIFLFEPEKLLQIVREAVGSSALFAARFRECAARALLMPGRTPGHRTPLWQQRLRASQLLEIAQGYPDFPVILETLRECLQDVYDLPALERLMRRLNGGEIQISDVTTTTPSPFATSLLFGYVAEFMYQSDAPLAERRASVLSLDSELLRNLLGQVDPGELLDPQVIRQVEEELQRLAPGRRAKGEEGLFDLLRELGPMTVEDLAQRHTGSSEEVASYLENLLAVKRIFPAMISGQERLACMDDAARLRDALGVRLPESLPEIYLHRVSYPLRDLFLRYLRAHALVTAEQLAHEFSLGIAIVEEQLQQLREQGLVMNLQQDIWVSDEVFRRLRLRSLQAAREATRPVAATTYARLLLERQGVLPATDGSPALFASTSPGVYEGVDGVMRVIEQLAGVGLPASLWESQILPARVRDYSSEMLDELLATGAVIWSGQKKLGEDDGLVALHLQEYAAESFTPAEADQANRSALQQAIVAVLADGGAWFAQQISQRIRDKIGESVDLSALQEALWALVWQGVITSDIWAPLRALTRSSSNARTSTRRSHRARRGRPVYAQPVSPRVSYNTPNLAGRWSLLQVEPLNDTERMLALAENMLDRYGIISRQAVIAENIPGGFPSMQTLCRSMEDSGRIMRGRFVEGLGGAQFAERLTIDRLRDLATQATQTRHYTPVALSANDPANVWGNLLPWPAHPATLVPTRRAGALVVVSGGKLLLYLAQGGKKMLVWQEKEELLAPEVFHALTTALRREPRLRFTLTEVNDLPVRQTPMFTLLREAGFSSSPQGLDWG
UniProt P37685, sequence (P37685 whole entry): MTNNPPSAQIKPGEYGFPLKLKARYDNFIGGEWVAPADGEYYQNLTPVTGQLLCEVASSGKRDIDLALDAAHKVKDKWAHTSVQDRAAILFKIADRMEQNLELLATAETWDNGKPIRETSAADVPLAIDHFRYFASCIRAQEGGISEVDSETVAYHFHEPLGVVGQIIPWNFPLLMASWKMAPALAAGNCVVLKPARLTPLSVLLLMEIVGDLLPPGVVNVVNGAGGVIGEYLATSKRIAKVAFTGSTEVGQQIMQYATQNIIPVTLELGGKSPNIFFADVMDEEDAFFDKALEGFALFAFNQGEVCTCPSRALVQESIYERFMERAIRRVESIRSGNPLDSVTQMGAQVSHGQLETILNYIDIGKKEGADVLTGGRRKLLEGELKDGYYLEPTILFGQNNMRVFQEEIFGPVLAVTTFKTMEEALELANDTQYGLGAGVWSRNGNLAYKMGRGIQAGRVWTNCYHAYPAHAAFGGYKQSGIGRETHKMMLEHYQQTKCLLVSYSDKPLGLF
UniProt P76506, sequence (P76506 whole entry): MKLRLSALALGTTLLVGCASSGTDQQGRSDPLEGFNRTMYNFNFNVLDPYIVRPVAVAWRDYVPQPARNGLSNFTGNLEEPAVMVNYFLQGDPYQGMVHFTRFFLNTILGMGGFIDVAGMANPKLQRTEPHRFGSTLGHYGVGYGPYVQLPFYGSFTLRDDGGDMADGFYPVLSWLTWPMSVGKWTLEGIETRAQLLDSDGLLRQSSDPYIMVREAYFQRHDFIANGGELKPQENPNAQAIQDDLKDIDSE
UniProt P02919, sequence (P02919 whole entry): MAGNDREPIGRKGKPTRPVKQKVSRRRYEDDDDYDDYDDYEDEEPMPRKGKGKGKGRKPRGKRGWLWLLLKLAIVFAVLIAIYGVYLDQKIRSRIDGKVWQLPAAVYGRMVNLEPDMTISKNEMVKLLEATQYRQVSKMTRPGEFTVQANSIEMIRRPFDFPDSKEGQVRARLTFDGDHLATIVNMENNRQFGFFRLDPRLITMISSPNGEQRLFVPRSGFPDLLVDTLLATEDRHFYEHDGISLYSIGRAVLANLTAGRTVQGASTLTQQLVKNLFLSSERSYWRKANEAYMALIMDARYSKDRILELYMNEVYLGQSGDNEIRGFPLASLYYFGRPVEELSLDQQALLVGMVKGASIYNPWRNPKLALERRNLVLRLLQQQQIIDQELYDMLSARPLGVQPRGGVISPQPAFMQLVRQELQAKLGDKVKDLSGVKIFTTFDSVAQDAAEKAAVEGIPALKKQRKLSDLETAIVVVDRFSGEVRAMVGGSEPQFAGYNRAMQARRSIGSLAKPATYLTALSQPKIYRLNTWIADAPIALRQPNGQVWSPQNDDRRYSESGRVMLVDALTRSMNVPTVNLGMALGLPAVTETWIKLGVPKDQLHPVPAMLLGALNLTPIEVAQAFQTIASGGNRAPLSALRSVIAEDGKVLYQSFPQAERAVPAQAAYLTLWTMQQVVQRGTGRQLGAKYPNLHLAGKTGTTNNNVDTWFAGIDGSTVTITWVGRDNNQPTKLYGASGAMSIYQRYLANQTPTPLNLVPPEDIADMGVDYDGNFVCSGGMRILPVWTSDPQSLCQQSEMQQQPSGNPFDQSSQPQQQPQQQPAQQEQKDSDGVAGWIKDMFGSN
UniProt P37327, sequence (P37327 whole entry): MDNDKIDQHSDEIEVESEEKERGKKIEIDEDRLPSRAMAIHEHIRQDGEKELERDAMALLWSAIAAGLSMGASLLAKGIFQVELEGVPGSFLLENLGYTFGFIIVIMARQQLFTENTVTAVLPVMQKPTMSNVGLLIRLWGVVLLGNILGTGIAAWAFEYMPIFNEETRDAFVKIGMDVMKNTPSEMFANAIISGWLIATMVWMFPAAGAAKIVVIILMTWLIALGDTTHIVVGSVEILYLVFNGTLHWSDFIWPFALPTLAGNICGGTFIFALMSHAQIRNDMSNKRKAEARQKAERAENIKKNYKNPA
UniProt P02925, sequence (P02925 whole entry): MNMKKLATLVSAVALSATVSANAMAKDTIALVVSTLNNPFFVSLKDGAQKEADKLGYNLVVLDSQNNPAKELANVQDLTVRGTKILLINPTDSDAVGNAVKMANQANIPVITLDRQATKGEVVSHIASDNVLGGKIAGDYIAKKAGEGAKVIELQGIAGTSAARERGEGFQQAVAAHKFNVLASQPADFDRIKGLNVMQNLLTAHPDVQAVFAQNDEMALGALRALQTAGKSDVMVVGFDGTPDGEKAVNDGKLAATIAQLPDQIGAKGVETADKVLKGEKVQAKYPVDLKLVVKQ
UniProt P31548, sequence (P31548 whole entry): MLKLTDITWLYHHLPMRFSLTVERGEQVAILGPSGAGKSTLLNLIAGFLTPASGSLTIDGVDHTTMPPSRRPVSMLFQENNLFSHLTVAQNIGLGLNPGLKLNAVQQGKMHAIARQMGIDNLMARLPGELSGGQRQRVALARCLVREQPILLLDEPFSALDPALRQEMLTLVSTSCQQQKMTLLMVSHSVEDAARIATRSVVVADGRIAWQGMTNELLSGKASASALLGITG
UniProt P39342, sequence (P39342 whole entry): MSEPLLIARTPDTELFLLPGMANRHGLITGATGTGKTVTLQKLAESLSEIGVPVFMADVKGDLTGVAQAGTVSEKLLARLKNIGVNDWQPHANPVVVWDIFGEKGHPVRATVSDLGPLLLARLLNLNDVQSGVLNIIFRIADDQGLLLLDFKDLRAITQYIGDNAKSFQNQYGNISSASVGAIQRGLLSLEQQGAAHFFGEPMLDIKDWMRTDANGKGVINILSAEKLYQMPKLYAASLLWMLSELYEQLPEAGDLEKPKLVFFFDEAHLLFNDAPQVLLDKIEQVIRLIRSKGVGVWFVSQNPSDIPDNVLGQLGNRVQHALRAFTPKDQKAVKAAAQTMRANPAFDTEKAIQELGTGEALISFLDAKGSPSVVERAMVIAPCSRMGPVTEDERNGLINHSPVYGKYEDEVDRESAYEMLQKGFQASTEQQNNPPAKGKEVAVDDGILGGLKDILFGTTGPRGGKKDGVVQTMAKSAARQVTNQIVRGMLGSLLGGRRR
UniProt P37051, sequence (P37051 whole entry): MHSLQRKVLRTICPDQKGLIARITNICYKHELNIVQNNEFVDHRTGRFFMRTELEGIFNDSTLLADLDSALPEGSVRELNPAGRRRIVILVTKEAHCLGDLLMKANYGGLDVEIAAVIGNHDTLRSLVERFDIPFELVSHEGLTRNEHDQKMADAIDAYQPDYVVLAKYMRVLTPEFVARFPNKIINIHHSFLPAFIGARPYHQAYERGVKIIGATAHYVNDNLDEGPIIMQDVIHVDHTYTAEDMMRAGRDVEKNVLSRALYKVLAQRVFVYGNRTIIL
UniProt P26281, sequence (P26281 whole entry): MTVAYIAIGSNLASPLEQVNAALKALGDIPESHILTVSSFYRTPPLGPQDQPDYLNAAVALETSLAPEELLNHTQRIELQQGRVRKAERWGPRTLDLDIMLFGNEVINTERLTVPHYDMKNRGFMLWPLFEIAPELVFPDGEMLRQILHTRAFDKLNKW

| Target | log2 fold change |
| --- | --- |
| UniProt P46859 (peptide sequence: GDFDVIESR, peptide start residue: 112) | -0.658 |
| UniProt P30015 (peptide sequence: TGDTPAQER, peptide start residue: 132) | -2.26 |
| UniProt P39342 (peptide sequence: MGPVTEDER, peptide start residue: 387) | -1.06 |
| UniProt P77555 (peptide sequence: VEYYAER, peptide start residue: 49) | -0.74 |
| UniProt P25894 (peptide sequence: QRGISPAGLATSFEK, peptide start residue: 202) | 0.934 |
| UniProt P31548 (peptide sequence: LPGELSGGQR, peptide start residue: 126) | -0.702 |
| UniProt P77615 (peptide sequence: AIEELQYQPNKLAR, peptide start residue: 40) | 0.358 |
| UniProt P02925 (peptide sequence: IAGDYIAKK, peptide start residue: 136) | 1.27 |
| UniProt P76506 (peptide sequence: SDPLEGFNR, peptide start residue: 29) | 0.294 |
| UniProt P36879 (peptide sequence: TYPGGVQALR, peptide start residue: 13) | -3.15 |
| UniProt P37685 (peptide sequence: MMLEHYQQTK, peptide start residue: 489) | -0.646 |
| UniProt P26281 (peptide sequence: ALGDIPESHILTVSSFYR, peptide start residue: 25) | -3.29 |
| UniProt P02919 (peptide sequence: SIGSLAK, peptide start residue: 507) | 0.413 |
| UniProt P0A9P6 (peptide sequence: RFMKEPQEVR, peptide start residue: 200) | -2.4 |
| UniProt P37051 (peptide sequence: TICPDQK, peptide start residue: 11) | -0.377 |
| UniProt P37327 (peptide sequence: AMAIHEHIR, peptide start residue: 37) | -0.62 |
